# Measured values taken from PubChem BioAssay (EPA / NIEHS).
# Where “and” joins values, the source holds several entries; their conditions need not be identical. Equal values may be shown once. Results filed as inconclusive are left out. A structure can be active in one record and inactive in another. Calls of active or inactive are those of the source. The calls were made as follows, unless noted: active = hit-call score of the fitted dose curve at least 0.9, where 1 is the maximum; inconclusive = response in the unintended direction; inactive = score below 0.9.
# Columns and labels:
# [1] = target: human RAR-related Orphan Receptor beta (RORb), RORB (gene 6096) (UniProt Q92753); assay: ATG_RORb_TRANS: Attagene TRANS-FACTORIAL HepG2 Assay for human RAR-related Orphan Receptor beta (RORb) (AID 2283010)
# Procedure, shortened: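 Readout is reporter-gene mRNA induction, detected as fluorescence after RT-PCR and capillary electrophoresis, fitted for gain of signal against DMSO controls. Transiently transfected HepG2 liver cells carrying GAL4-UAS reporter constructs were treated for 24 hours.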
# [2] = target: Retinoic acid receptor RXR-alpha (Homo sapiens) (UniProt P19793); assay: ATG_RXRa_TRANS: Attagene TRANS-FACTORIAL HepG2 Assay for human Retinoid X Receptor alpha (RXRa) (AID 2283012)
# Procedure, shortened: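 Transient transfection of human HepG2 with multiple GAL4-UAS reporter constructs; 24 h compound exposure; total RNA isolated, reverse-transcribed, PCR-amplified, 6-FAM labelled, HpaI-cut, resolved by capillary electrophoresis. Positive-direction fit versus DMSO.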
# [3] = target: human Vitamin D Receptor (VDR), VDR (gene 7421) (UniProt P11473); assay: ATG_VDR_TRANS: Attagene TRANS-FACTORIAL HepG2 Assay for human Vitamin D Receptor (VDR) (AID 2283022)
# Procedure, shortened: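 Transactivation by an exogenous VDR-Gal4 chimera in transiently transfected HepG2 cells was measured as reporter transcript level 24 hours after chemical treatment. RT-PCR products were analysed by capillary electrophoresis and fitted in the positive direction relative to DMSO.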
# [4] = target: human Retinoid X Receptor beta (RXRb), RXRB (gene 6257) (UniProt P28702); assay: ATG_RXRb_TRANS: Attagene TRANS-FACTORIAL HepG2 Assay for human Retinoid X Receptor beta (RXRb) (AID 2283013)
# Procedure, shortened: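 Transfect HepG2 with GAL4-UAS multi-reporter constructs (chimeric NR-Gal4, TRANS format); dose compound 24 h; isolate RNA, RT-PCR, FAM primer extension, HpaI digest; quantify by capillary electrophoresis; positive direction vs DMSO.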
# [5] = target: human Thyroid Receptor alpha (THRa1), THRA (gene 7067) (UniProt P10827); assay: ATG_THRa1_TRANS: Attagene TRANS-FACTORIAL HepG2 Assay for human Thyroid Receptor alpha (THRa1) (AID 2283014)
# Procedure, shortened: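 Transcripts from GAL4-UAS-driven reporters, measured after 24 h compound exposure by RT-PCR plus capillary electrophoresis of 6-FAM-labeled fragments, were fitted for gain of signal relative to DMSO. Cells: transiently transfected HepG2 expressing NR-Gal4 chimeras.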
# [6] = read-out: E-selectin (Homo sapiens) (UniProt P16581); assay: BSK_3C_Eselectin: BioMAP Diversity Plus: 3C Assay for Eselectin Biomarker Activity (AID 2283015; active = hit-call score of the fitted dose curve at least 0.9, where 1 is the maximum; inactive = score below 0.9;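 as to outcome: cell surface E-selectin protein quantified by ELISA 24 h after dosing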); conditions: primary human endothelial cells (HUVEC); actives raise or lower the signal
# Procedure, shortened: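 E-selectin ELISA readout, fitted bidirectionally relative to DMSO, taken 24 h post-dosing in HUVEC cultures of the 3C system. Overt cytotoxicity tracked with sulforhodamine B staining of parallel wells.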
# [7] = read-out: Interleukin-1 alpha (IL1a), IL1A (gene 3552); assay: BSK_BE3C_IL1a: BioMAP Diversity Plus: BE3C Assay for Interleukin-1 alpha (IL1a) Biomarker Activity (AID 2283016; active = hit-call score of the fitted dose curve at least 0.9, where 1 is the maximum; inactive = score below 0.9); conditions: primary human bronchial epithelial cells; actives raise or lower the signal
# Procedure, shortened: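 BE3C primary human bronchial epithelium; cpd 24 h; IL-1a by ELISA; bidirectional fit vs DMSO; parallel SRB (0.1% SRB, 10% TCA fix, 560 nm) for cytotoxicity.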
# [8] = read-out: Monocyte Chemoattractant Protein-1 (MCP1), CCL2 (gene 6347); assay: BSK_3C_MCP1: BioMAP Diversity Plus: 3C Assay for Monocyte Chemoattractant Protein-1 (MCP1) Biomarker Activity (AID 2283017; active = hit-call score of the fitted dose curve at least 0.9, where 1 is the maximum; inactive = score below 0.9); conditions: primary human endothelial cells (HUVEC); actives raise or lower the signal
# Procedure, shortened: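 MCP-1 was measured by ELISA 24 h after dosing in primary HUVEC 3C cultures and fitted in both directions relative to DMSO; cytotoxicity was checked by SRB total-protein staining in parallel wells.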
# [9] = read-out: Monocyte Chemoattractant Protein-1 (MCP1), CCL2 (gene 6347); assay: BSK_4H_MCP1: BioMAP Diversity Plus: 4H Assay for Monocyte Chemoattractant Protein-1 (MCP1) Biomarker Activity (AID 2283018; active = hit-call score of the fitted dose curve at least 0.9, where 1 is the maximum; inactive = score below 0.9); conditions: primary human endothelial cells (HUVEC); actives raise or lower the signal
# Procedure, shortened: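 ELISA read-out of MCP-1 from human vascular endothelial primary cells taken at 24 hours after compound exposure. Activity was fitted in both directions relative to DMSO, which served as negative control.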
# [10] = read-out: Human Leukocyte Antigen - DR isotype (HLADR), HLA-DRA (gene 3122); assay: BSK_3C_HLADR: BioMAP Diversity Plus: 3C Assay for Human Leukocyte Antigen - DR isotype (HLADR) Biomarker Activity (AID 2283019; active = hit-call score of the fitted dose curve at least 0.9, where 1 is the maximum; inactive = score below 0.9;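 as to outcome: ELISA of cell-surface HLA-DR on HUVEC 24 h after dosing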); conditions: primary human endothelial cells (HUVEC); actives raise or lower the signal
# Procedure, shortened: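 Bidirectional fitting against DMSO was applied to the HLA-DR ELISA signal from human umbilical vein endothelial cells, 24 h post-dose. Cytotoxicity came from parallel SRB total-protein staining; 3C proliferation was counted by SRB at 48 h.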
# [11] = read-out: Interleukin-8 (IL8), CXCL8 (gene 3576); assay: BSK_3C_IL8: BioMAP Diversity Plus: 3C Assay for Interleukin-8 (IL8) Biomarker Activity (AID 2283020; active = hit-call score of the fitted dose curve at least 0.9, where 1 is the maximum; inactive = score below 0.9); conditions: primary human endothelial cells (HUVEC); actives raise or lower the signal
# Procedure, shortened: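 ELISA read-out of IL-8 from human umbilical vein endothelium, measured 24 h after chemical dosing. Activity is expressed relative to DMSO negative control, with both increases and decreases fitted.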
# [12] = BSK_3C_SRB: Viability Assessment in the BioMAP Diversity Plus: 3C Assay (AID 2283023; active = hit-call score of the fitted dose curve at least 0.9, where 1 is the maximum; inactive = score below 0.9;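 also: fitted both ways against DMSO so a hit may be signal rise or drop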); conditions: primary human endothelial cells (HUVEC)
# Procedure, shortened: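 Cytotoxicity readout in parallel HUVEC 3C cultures: after 24 h compound exposure, cells fixed with 10% TCA, stained with 0.1% SRB and read at 560 nm. Gain or loss relative to DMSO fitted.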
# [13] = read-out: Pselectin, SELP (gene 6403); assay: BSK_4H_Pselectin: BioMAP Diversity Plus: 4H Assay for Pselectin Biomarker Activity (AID 2283026; active = hit-call score of the fitted dose curve at least 0.9, where 1 is the maximum; inactive = score below 0.9); conditions: primary human endothelial cells (HUVEC); actives raise or lower the signal
# Procedure, shortened: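 ELISA read-out of P-selectin on human umbilical vein endothelium after 24 h of dosing. Values derive from bidirectional fitting relative to DMSO. Parallel SRB protein staining flagged overt cytotoxicity.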
# [14] = BSK_BE3C_SRB: Viability Assessment in the BioMAP Diversity Plus: BE3C Assay (AID 2283028; active = hit-call score of the fitted dose curve at least 0.9, where 1 is the maximum; inactive = score below 0.9;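 as to AC50: fitted both ways so AC50 may mark signal gain or loss versus DMSO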); conditions: primary human bronchial epithelial cells
# Procedure, shortened: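 Cytotoxicity read-out: SRB (0.1%) staining of TCA-fixed (10%) human lung bronchial epithelial cells, absorbance 560 nm, 24 h post-dosing. Curves fitted both directions relative to DMSO.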
# [15] = read-out: Thrombomodulin, THBD (gene 7056); assay: BSK_3C_Thrombomodulin: BioMAP Diversity Plus: 3C Assay for Thrombomodulin Biomarker Activity (AID 2283029; active = hit-call score of the fitted dose curve at least 0.9, where 1 is the maximum; inactive = score below 0.9); conditions: primary human endothelial cells (HUVEC); actives raise or lower the signal
# Procedure, shortened: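 Read-out is ELISA of thrombomodulin on human umbilical vein endothelium 24 h after chemical dosing. Gain or loss of signal is scored relative to DMSO. Overt cytotoxicity is checked in parallel cultures by sulforhodamine B staining.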
# [16] = read-out: Urokinase-type plasminogen activator receptor (uPAR), PLAUR (gene 5329); assay: BSK_4H_uPAR: BioMAP Diversity Plus: 4H Assay for Urokinase-type plasminogen activator receptor (uPAR) Biomarker Activity (AID 2283030; active = hit-call score of the fitted dose curve at least 0.9, where 1 is the maximum; inactive = score below 0.9); conditions: primary human endothelial cells (HUVEC); actives raise or lower the signal
# Procedure, shortened: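 uPAR level read by ELISA on HUVEC cultures (BioMAP 4H) 24 h post-dosing, analyzed for gain or loss relative to DMSO. Parallel SRB staining assessed overt cytotoxicity.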
# [17] = target: human RAR-related Orphan Receptor gamma (RORg), RORC (gene 6097) (UniProt P51449); assay: ATG_RORg_TRANS: Attagene TRANS-FACTORIAL HepG2 Assay for human RAR-related Orphan Receptor gamma (RORg) (AID 2283011)
# Procedure, shortened: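 Reporter transcripts from a transfected RORg-GAL4 chimera in HepG2 cells were quantified 24 h after dosing by RT-PCR, 6-FAM labelling, HpaI digestion and capillary electrophoresis; increases over DMSO baseline were fitted.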
# human RAR-related Orphan Receptor beta (RORb), RORB (gene 6096), sequence (Q92753 whole entry, looked up, the tested form may be a part): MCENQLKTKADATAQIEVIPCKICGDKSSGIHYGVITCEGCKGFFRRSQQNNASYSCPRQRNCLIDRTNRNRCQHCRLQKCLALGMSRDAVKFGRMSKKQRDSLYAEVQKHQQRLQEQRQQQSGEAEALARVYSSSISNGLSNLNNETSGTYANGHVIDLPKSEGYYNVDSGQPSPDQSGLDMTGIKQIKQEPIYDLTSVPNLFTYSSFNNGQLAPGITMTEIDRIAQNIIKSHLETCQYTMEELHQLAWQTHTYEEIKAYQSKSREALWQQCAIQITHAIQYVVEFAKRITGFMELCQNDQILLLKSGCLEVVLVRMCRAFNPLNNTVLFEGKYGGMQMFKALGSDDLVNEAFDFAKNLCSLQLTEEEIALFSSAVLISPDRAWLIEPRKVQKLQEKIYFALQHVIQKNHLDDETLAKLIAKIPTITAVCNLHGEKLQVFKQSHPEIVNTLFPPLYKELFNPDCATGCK
# human Vitamin D Receptor (VDR), VDR (gene 7421), sequence (P11473 whole entry, looked up, the tested form may be a part): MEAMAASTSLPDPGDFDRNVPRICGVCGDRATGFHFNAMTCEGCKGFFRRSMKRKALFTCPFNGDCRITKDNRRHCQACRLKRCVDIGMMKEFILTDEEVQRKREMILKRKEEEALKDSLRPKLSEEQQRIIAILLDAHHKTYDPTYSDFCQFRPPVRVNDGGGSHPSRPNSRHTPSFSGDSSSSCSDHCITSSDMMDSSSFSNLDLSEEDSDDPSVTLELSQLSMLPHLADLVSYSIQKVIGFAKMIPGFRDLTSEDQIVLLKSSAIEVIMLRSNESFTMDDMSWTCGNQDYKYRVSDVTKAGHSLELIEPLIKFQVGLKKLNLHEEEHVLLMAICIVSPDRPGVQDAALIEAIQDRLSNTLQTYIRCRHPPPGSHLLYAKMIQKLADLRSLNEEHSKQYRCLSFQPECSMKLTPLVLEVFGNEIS
# human RAR-related Orphan Receptor gamma (RORg), RORC (gene 6097), sequence (P51449 whole entry, looked up, the tested form may be a part): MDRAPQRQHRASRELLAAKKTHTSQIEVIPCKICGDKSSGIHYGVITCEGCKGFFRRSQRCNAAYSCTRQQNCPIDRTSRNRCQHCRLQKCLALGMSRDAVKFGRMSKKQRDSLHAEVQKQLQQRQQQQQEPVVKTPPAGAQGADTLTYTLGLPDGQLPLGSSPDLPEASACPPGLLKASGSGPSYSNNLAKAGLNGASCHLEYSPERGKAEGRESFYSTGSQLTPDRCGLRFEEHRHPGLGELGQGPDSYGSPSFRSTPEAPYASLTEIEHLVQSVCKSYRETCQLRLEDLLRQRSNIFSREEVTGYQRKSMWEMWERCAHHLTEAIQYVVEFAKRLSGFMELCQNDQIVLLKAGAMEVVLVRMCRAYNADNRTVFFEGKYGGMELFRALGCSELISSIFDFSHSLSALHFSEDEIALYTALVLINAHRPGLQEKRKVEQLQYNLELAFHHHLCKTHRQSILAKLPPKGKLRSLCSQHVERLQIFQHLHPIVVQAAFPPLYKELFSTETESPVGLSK
# human Retinoid X Receptor beta (RXRb), RXRB (gene 6257), sequence (P28702 whole entry, looked up, the tested form may be a part): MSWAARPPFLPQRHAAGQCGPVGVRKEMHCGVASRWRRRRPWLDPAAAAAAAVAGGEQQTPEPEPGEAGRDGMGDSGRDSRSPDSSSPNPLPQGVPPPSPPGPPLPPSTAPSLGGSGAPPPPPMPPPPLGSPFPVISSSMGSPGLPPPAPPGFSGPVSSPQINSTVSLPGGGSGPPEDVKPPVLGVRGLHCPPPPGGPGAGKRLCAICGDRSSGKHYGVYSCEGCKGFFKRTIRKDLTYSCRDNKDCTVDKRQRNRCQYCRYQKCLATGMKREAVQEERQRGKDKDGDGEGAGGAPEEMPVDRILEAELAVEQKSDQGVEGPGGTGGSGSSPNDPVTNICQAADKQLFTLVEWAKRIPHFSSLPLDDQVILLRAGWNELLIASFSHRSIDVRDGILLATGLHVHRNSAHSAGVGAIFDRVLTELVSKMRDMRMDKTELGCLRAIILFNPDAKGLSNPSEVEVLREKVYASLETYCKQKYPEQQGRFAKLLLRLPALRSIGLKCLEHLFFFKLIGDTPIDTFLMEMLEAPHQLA
# Retinoic acid receptor RXR-alpha (Homo sapiens), sequence (P19793 whole entry, looked up, the tested form may be a part): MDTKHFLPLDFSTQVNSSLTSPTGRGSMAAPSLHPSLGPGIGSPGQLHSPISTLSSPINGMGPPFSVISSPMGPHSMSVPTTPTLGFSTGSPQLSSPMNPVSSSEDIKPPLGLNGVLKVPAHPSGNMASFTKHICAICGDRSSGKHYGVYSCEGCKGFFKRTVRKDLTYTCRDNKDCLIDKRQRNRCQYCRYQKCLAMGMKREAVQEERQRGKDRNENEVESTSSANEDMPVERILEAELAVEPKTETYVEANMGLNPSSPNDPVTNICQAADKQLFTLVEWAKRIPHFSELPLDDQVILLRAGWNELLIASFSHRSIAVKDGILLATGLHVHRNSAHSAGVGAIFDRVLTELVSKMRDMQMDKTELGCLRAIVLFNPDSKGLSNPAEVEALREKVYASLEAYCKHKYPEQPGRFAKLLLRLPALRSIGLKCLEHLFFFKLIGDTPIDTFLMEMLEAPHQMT
# human Thyroid Receptor alpha (THRa1), THRA (gene 7067), sequence (P10827 whole entry, looked up, the tested form may be a part): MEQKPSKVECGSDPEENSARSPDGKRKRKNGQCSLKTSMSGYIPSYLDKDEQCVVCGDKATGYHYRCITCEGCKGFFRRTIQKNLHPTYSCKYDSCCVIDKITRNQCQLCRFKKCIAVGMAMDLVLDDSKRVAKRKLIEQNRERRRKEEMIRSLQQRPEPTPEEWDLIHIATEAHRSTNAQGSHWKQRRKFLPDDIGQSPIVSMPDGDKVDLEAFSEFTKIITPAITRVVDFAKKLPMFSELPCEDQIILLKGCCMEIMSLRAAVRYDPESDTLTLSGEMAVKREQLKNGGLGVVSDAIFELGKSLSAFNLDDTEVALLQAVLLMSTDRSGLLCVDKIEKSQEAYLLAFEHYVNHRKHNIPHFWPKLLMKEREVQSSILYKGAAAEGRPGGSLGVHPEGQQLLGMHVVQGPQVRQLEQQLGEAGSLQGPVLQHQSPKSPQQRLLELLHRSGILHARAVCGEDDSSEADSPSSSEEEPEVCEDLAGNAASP
# E-selectin (Homo sapiens), sequence (P16581 whole entry, looked up): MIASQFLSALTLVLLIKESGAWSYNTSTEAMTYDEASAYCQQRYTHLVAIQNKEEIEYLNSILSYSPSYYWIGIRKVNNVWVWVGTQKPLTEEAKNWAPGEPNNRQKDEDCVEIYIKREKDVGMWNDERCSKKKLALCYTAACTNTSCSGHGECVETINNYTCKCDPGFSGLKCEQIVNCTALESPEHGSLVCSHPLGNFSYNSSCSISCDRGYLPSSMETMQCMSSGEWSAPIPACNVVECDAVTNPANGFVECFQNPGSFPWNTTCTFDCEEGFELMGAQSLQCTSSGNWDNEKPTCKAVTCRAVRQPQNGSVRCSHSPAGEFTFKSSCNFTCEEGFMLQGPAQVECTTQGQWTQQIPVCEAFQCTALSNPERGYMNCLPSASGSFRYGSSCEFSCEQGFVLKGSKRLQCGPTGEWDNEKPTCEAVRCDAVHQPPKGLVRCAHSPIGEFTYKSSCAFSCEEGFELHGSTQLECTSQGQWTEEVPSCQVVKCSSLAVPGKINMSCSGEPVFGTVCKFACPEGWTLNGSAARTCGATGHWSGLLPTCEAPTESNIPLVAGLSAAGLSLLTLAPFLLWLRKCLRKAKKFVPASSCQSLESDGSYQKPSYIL
smiles,measurement,setting,value
Cc1ccc(C(C)(C)O)cc1,outcome,[1],inactive
same,outcome,[2],inactive
same,outcome,[3],inactive
CCCCCCCCCCCCOC(C)=O,outcome,[1],inactive
same,outcome,[4],inactive
C1=COCCC1,outcome,[1],inactive
same,outcome,[4],inactive
CCCOC(=O)CC,outcome,[1],inactive
same,outcome,[2],inactive
same,outcome,[4],inactive
same,outcome,[5],inactive
COc1ccccc1O,outcome,[1],inactive
same,outcome,[5],inactive
CCOC(=O)C=Cc1ccccc1,outcome,[1],inactive
same,outcome,[4],inactive
same,outcome,[6],inactive
same,outcome,[7],inactive
same,outcome,[8],inactive
same,outcome,[9],inactive
same,outcome,[10],inactive
same,outcome,[11],inactive
same,outcome,[3],inactive
same,outcome,[12],inactive
same,outcome,[13],inactive
same,outcome,[14],inactive
same,outcome,[15],inactive
same,outcome,[16],inactive
CCCCCCCCOC(=O)c1ccc(O)cc1,outcome,[1],inactive
same,AC50,[4],11.1 µM (active)
c1ccc(Cc2ccccc2)cc1,outcome,[1],inactive
same,outcome,[2],inactive
same,outcome,[4],inactive
same,outcome,[5],inactive
same,outcome,[3],inactive
C/C=C(\C)C(=O)OC/C=C(\C)CCC=C(C)C,outcome,[1],inactive
same,AC50,[2],30.7 µM (active)
same,AC50,[4],4.63 µM (active)
same,outcome,[5],inactive
same,outcome,[3],inactive
N#CCCNCCC#N,outcome,[17],inactive
same,outcome,[2],inactive
same,outcome,[4],inactive
same,outcome,[3],inactive
CN(C)c1ccc(C=O)cc1,outcome,[17],inactive
same,outcome,[2],inactive
same,outcome,[4],inactive
same,outcome,[5],inactive
same,outcome,[3],inactive
O=C(O)c1ccccc1O,outcome,[17],inactive
same,outcome,[2],inactive
CCCC1CCOC(C)S1 (stereo not given),outcome,[17],inactive
same,outcome,[2],inactive
same,outcome,[3],inactive
CC(=O)OC(C)(C)C,outcome,[17],inactive
same,outcome,[2],inactive
same,outcome,[4],inactive
same,outcome,[5],inactive
O=C(c1ccc(OCCN2CCCCC2)cc1)c1c(-c2ccc(O)cc2)sc2cc(O)ccc12,outcome,[17],inactive
same,outcome,[2],inactive
same,outcome,[4],inactive
same,AC50,[5],8.22 µM (active) and 15 µM (active) and 11.1 µM (active)
same,outcome,[5],inactive
same,AC50,[6],37.8 µM (active)
same,AC50,[7],31.2 µM (active)
same,AC50,[8],27.3 µM (active)
same,AC50,[9],22.1 µM (active)
same,AC50,[10],17.4 µM (active)
same,AC50,[11],20 µM (active)
same,outcome,[3],inactive
same,AC50,[12],18.8 µM (active)
same,AC50,[13],25.2 µM (active)
same,AC50,[14],38.1 µM (active)
same,outcome,[15],inactive
same,AC50,[16],25.3 µM (active)
Nc1ccn([C@H]2CC[C@@H](CO)O2)c(=O)n1,outcome,[17],inactive
same,outcome,[2],inactive
same,outcome,[5],inactive
CCC(C)(C)C1CCC(=O)CC1,outcome,[17],inactive
same,outcome,[2],inactive
same,AC50,[4],50.6 µM (active)
